Our source for the ratio percent of control values is PubChem BioAssay AID651638 (Johns Hopkins Ion Channel Center, 2012).

In all, about 2,400 compounds went through this assay and about 2,400 (100%) were called active.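 The calls were made as follows: active = ratio percent of control, averaged over triplicates, above buffer control mean plus 5 SD (cut at about 64% in these data); inactive = the rest.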 The set was probably picked from earlier hits. Not all results are given here.

Potassium channel subfamily K member 3 (Homo sapiens), sequence (O14649 whole entry, looked up): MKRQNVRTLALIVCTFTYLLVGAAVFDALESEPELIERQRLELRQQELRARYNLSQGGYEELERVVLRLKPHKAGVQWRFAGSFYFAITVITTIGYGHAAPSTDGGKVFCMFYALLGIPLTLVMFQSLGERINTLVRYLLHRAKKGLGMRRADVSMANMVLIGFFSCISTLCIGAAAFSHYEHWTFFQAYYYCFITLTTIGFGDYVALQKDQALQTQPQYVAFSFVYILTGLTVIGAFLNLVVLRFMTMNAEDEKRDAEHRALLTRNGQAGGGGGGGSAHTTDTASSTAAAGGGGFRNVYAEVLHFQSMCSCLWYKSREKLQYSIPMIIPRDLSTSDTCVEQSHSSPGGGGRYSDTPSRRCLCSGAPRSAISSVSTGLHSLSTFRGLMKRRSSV

The experiment concerns the target Potassium channel subfamily K member 3 (Homo sapiens) (UniProt O14649). The experiment can be described thus: TASK1 potassium channel blockade, triplicate retest – CHO cells, FluxOR thallium flux, confirmation (AID 651638).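 Also: ratio is the fluorescence rise from min to max over baseline after thallium stimulus.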 The settings on record: CHO-KCNK3 thallium flux, FluxOR fluorescence, at 10 µM, active compounds read high.
Consider `COc1ccccc1C1=NCc2nnc(CSC)n2-c2ccc(Cl)cc21`, for which the ratio percent of control is 54.7% (active).

On to `CCCCCCN=C(CC)c1c(O)n(CCCC)c(=O)[nH]c1=O`, for which the ratio percent of control is 129% (active).

As for `CCOC(=O)C1SC2(C(F)(F)C(F)F)CC1(O)c1c(c(OC)c3occc3c1OC)O2` (stereo not drawn), the ratio percent of control was 112% [0% buffer, 100% carvedilol maximal block] (active).
